Results on twelve molecules are retold here after PubChem BioAssay (NCATS).

Assay [1] is described as follows: qHTS Assay for Identification of Small Molecule Antagonists for NFkB Signaling Pathway (AID 895; active = well fitted inhibition curve with a large enough effect in the signal ratio, with a control signal flat, not every such curve was filed as active; the % refers to the signal ratio). Particulars: NFkB beta-lactamase reporter cells, FRET ratio 460/530, stimulated with 10 pM TNF alpha; series mostly up to 38.3 µM. An outline of the steps:
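ME-180 NFkB-bla cells (beta-lactamase under NFkB response element), plated overnight, treated with compound then 10 pM TNF alpha (about EC50) for 5 hrs at 37 C. LiveBLAzer FRET read at 460/530 nm emission, 405 nm excitation.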
(In general: Quantitative high-throughput screening tests each substance at several concentrations.)

In assay [2] the target is Muscarinic acetylcholine receptor M1 (Rattus norvegicus) (UniProt P08482). In words: qHTS Assay for Antagonists of Acetylcholine Muscarinic M1 Receptor: Kinetic Measurement of Intracellular Calcium Response (AID 943).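 Also: Fluo-4 calcium signal as peak divided by basal fluorescence over 4 min; nearly all actives have a fitted effect of over 75% in size.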 To be noted: M1-expressing cells, kinetic intracellular calcium fluorescence; series mostly up to 35.3 µM. In outline: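 Antagonism measured as reduction of carbachol-evoked (EC80, 100 nM final) calcium flux in rat M1-CHO cells after 10 min compound exposure. Fluo-4 signal read kinetically; ratio of maximal to basal fluorescence.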

For assay [3] the target is unchanged. In words: qHTS Assay for Antagonists of Acetylcholine Muscarinic M1 Receptor: Measurement of IP-One Response (AID 944). Also: nearly all actives have a fitted effect of over 75% in size. To be noted: CHO-M1 cells, IP-One HTRF, antagonist mode; series mostly up to 46.1 µM. An outline of the steps:
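IP1 accumulation measured via TR-FRET between d2-IP1 and Eu-cryptate anti-IP1 antibody after carbachol (200 nM, EC80) stimulation for 30 min; rat M1-transfected CHO cells received compound 10 min before agonist.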

Assay [4] deals with Pyruvate kinase PKM (Homo sapiens) (UniProt P14618). In words: qHTS Assay for Activators of Human Muscle Pyruvate Kinase (AID 954; active = well fitted curve in the direction sought with a large enough effect, not every such curve was filed as active). To be noted: purified human muscle pyruvate kinase, luciferase-coupled luminescence, 1 h; series mostly up to 57.5 µM. An outline of the steps: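 Screening used highly purified human pyruvate kinase M2 under submaximal activity, with PEP at its Km and ADP below Km. After an hour at room temperature, ATP was read by luciferase luminescence.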

For assay [5], the target named is Pyruvate kinase (Leishmania mexicana) (UniProt Q27686). In words: qHTS Validation Assay for Inhibitors of Leishmania Mexicana Pyruvate Kinase (AID 945). To be noted: purified L. mexicana pyruvate kinase, enzyme activity, E451W mutant enzyme; series mostly up to 57.5 µM. In outline:
(§1)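 qHTS eight-point titrations against 0.2 nM LmPYK (E451W) in imidazole buffer pH 7.2 with 0.5 mM PEP, 0.1 mM ADP; 1 h, room temperature. Readout: PKLight luminescence, normalized to neutral DMSO wells.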

In assay [6] the target is Cytochrome P450 2C19 (Homo sapiens) (UniProt P33261). In words: qHTS Assay for Inhibitors and Substrates of Cytochrome P450 2C19 (AID 899). Also: nearly all actives have a fitted effect of over 60% in size. Also: potency is read from the fitted curve at half-maximal effect. Particulars: recombinant CYP2C19, luciferin-H EGE luminescence; series mostly up to 57.1 µM. An outline of the steps: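 Luminescent read-out of luciferin formed from Luciferin-H EGE (10uM, equal to KM). Enzyme 5nM in 50mM KPO4; compound added, 10 min at 37C, then NADPH regenerating system for 60 min at 37C. Full inhibition defined by 57uM ketoconazole.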

Assay [7] can be described thus: qHTS Assay for Identification of Small Molecule Agonists for Thrombopoietin (TPO) Signaling Pathway (AID 917). Also: potency is read from the fitted curve at half-maximal effect. To be noted: TPO signaling pathway reporter cells, agonist qHTS, stimulated with TPO at its EC50; series mostly up to 38.5 µM. An outline of the steps:
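Stimulation at the TPO EC50 (26 pM final) was used to detect activators. Ba/F3 mouse cells bearing human TPO receptor and a luciferase reporter under the Glycoprotein IIb promoter were exposed to compounds for 24 hrs at 37 C.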

The target of assay [8] is Pyruvate kinase (Leishmania mexicana) (UniProt Q27686). In words: qHTS Validation Assay for Activators of Leishmania Mexicana Pyruvate Kinase (AID 959). To be noted: purified L. mexicana pyruvate kinase, enzyme activity; series mostly up to 57.5 µM. An outline of the steps: as §1
The nature of assay [9]: Confirmation and Secondary Assay for Modulators of Hemoglobin Beta Chain Splicing at IVS2 705 locus (AID 930).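 Also: HeLa cells stably expressing the EGFP-705 splicing reporter; GFP fluorescence per well restored by corrected splicing of the IVS2-705 intron in EGFP.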 Particulars: HeLa EGFP-705 splicing reporter, GFP fluorescence, 48 h; series mostly up to 46.1 µM. An outline of the steps: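 First, HeLa EGFP-705 cells are seeded at 500/well in Optimem with 2% FCS and left overnight. Next, compound or DMSO is added for 2 days. Finally wells are laser-scanned and total peak GFP intensity scored.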

Assay [10] in a line: qHTS Assay for Identification of Small Molecule Antagonists for Thrombopoietin (TPO) Signaling Pathway (AID 918). Also: potency is read from the fitted curve at half-maximal effect; nearly all actives have a fitted effect of over 60% in size. To be noted: TPO-dependent cell signaling reporter, antagonist mode. In outline:
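Inhibition read as reduced luciferase luminescence after 24 h at 37 C in IL-3-deprived Ba/F3 cells carrying human TPO receptor and GPIIb-promoter reporter, stimulated with 26 pM TPO (final, its EC50) alongside compound.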

The structures appear in SMILES notation. Inconclusive results are not listed. The source made the active and inactive calls. Unless noted, calls follow the shape of the dose curve; as a rule, active = well fitted curve in the direction sought with a large enough effect; inconclusive = small, poorly fitted or top-dose-only effect, or another doubt; inactive = no such curve, though single readings can be large; an effect the other way counts as inactive or inconclusive.

Sequence of Cytochrome P450 2C19 (Homo sapiens) (P33261 whole entry, looked up): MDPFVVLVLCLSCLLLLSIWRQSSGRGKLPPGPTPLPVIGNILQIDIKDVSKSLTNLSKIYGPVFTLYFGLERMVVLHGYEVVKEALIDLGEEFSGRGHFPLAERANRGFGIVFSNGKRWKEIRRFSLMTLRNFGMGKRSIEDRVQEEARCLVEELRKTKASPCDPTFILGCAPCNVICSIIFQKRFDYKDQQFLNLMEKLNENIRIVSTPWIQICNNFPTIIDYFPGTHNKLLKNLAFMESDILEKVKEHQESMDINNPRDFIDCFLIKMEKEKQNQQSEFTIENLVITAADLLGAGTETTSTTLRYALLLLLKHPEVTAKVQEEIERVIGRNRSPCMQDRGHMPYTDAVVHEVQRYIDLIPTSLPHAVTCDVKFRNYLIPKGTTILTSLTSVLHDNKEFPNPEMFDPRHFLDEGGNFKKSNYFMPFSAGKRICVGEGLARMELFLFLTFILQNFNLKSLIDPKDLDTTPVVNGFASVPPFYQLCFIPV
Sequence of Pyruvate kinase (Leishmania mexicana) (Q27686 2-499 E452W): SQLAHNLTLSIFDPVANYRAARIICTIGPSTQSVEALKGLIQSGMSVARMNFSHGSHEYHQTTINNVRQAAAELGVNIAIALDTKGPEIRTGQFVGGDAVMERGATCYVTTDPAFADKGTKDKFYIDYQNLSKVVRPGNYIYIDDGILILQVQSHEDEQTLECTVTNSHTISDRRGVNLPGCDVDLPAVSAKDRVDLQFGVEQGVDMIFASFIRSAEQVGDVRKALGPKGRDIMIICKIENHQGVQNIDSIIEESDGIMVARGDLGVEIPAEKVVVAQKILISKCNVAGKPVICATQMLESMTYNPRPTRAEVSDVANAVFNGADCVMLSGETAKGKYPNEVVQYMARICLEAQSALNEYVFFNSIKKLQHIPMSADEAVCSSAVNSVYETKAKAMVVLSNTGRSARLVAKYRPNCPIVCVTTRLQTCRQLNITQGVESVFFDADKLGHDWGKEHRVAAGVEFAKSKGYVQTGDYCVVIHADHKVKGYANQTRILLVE
Sequence of Muscarinic acetylcholine receptor M1 (Rattus norvegicus) (P08482 whole entry, looked up): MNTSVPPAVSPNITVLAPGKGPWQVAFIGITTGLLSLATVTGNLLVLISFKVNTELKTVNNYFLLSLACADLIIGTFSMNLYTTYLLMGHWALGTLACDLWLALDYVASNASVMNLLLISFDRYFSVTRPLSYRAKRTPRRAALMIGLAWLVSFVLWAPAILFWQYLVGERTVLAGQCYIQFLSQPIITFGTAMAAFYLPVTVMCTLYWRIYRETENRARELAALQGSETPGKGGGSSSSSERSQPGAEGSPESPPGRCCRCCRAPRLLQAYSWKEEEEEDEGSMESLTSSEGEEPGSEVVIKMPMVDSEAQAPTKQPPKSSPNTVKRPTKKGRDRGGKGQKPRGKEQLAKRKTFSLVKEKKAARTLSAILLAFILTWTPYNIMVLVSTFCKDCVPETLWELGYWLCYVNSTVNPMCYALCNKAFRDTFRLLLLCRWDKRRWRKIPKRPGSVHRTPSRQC
Sequence of Pyruvate kinase PKM (Homo sapiens) (P14618 whole entry, looked up): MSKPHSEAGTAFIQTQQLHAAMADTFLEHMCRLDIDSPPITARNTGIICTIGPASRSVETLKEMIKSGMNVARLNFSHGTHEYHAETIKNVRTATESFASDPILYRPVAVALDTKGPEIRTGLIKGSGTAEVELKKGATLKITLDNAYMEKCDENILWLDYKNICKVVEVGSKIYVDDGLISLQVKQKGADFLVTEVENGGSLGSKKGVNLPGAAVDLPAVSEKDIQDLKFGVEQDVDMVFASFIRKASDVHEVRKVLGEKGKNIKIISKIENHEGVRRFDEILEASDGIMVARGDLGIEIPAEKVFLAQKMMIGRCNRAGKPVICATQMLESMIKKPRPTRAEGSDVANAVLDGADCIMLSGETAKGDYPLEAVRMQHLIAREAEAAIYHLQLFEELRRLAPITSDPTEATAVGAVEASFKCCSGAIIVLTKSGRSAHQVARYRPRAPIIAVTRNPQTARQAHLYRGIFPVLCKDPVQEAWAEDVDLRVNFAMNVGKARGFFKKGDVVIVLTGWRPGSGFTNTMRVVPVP

Regarding `C=CC[C@H](N)C(=O)O`, the Potency entry in assay [1], in [2] and in assay [3] was “inactive” throughout. In addition, the call in [4] was inactive.
In the case of `CCCC(=O)NCCc1c2n(c3ccc(OC)cc13)CCCc1ccccc1-2`, the Potency entry in [1], in [3] and in assay [5] was “inactive” throughout. Also, the call in assay [4] was inactive.
As to `O=C1Cc2c([nH]c3ccc(Br)cc23)-c2ccccc2N1`, the Potency result in assay [6], in [2] and in assay [8] was “inactive” each time. The Potency in assay [7] is 0.158 µM (active). Besides, the molecule was classed as inactive in assay [4].
Turning to `O=c1cc(-c2ccccc2)[nH]c2nc(Cl)ccc12`, the Potency result in assay [6], in assay [7], in [2] and in assay [3] was “inactive” in each case. Besides, the molecule was classed as inactive in assay [4].
As to `CNC(=O)c1cc2c(cn1)[nH]c1ccccc12`, the Potency result in assay [6], in [2], in assay [3] and in [8] was “inactive” in each case. The molecule was classed as inactive in [4].
For `Cn1c(=O)c2[nH]c(-c3ccc(S(=O)(=O)O)cc3)nc2n(C)c1=O`, the Potency entry in assay [6], in [7], in [2] and in assay [3] was “inactive” each time. Besides, the result in assay [4] was inactive.
For `NCCCCN`, the Potency entry in assay [7], in assay [2], in [3] and in assay [5] was “inactive” each time. Besides, the result in assay [9] and in [4] was inactive.
For `N=C(N)SCCN`, the Potency entry in [6], in assay [7] and in assay [3] was “inactive” each time. Moreover, the result in [9] and in assay [4] was inactive.
`O=C(N[C@@H](Cc1ccccc1)C(=O)CCl)OCc1ccccc1`: the Potency in assay [6] is 5.01 µM (active); in assay [10] it was 2.51 µM (active). The Potency entry in [2], in assay [3] and in assay [5] was “inactive” each time. Further, the molecule was called inactive in [4].
`O=c1[nH]c(=O)c2nc3ccccc3nc2[nH]1`: the Potency result in [6], in assay [7] and in assay [2] was “inactive” in each case. In assay [4], the molecule was called inactive.
In the case of `CC(=O)N[C@@H](Cc1c[nH]c2ccccc12)C(=O)OCc1cc(C(F)(F)F)cc(C(F)(F)F)c1`, the Potency in [6] is 7.94 µM (active). Further, the Potency result in [2], in assay [3] and in assay [5] was “inactive” in each case. In assay [4], the molecule was called inactive.
Turning to `CCn1c(=O)[nH]c2cc(Cl)c(Cl)cc21`, the Potency entry in assay [6], in assay [7], in assay [2], in assay [3] and in assay [5] was “inactive” in each case. Also, the outcome in assay [4] was inactive.
